The whole screen tested about 290,000 compounds, of which about 3,000 (1%) were called active. This excerpt belongs to a sample that is enriched for actives. Values without a mark were called inactive. No stated cut-off is given here; in the data, active means inhibition mostly above about 36% (no sharp cut-off); inactive means mostly below about 34%.

This test can be described thus: inhibition of NOD1-driven NF-kB reporter – cell-based, luminescence, uHTS, primary screen (AID 1578).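 Further: HEK-293T reporter cells stimulated with the NOD1 agonist gamma-tri-DAP.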 The following applies: NOD1-driven NF-kB luciferase reporter cells, at 4 µM, hits give high values. (In general: A reporter such as luciferase makes a cellular process visible.)
As a reminder, the inhibition is the relative decrease from the control value, in per cent. For the molecule `CCOC(=O)c1ccccc1NC(=O)CSc1ccc(-c2ccccn2)nn1`, the inhibition is -59.6%. To `CCn1cc(CN2CCc3c([nH]c4ccccc34)C2c2ccc(F)c(OC)c2)c(C)n1` (stereo unspecified) belongs -23.6%; to `COc1cc(/C=C(\C#N)C(=O)N2CCOCC2)ccc1OCc1ccccc1`, -23.3%; to `O=c1[nH]c([N+](=O)[O-])nn1C(c1ccccc1)c1ccccc1`, 6.5%.

In the case of `CC1(C)OC2OC(C(=O)N/N=C/c3ccccc3F)C3OC(C)(C)OC3C2O1` (stereo unspecified), the inhibition was -13.7%.

Take `Cn1c(=O)c2c(nc(N/N=C/c3ccc(OC(=O)c4ccco4)cc3)n2Cc2ccccc2)n(C)c1=O`: the inhibition was 26.6%.

Consider `Cc1cc(C)cc(NC(=O)c2ccc(CSc3nnnn3C)cc2)c1`, for which the inhibition was -44.7%. As to `CN1CCC(N(C)S(=O)(=O)c2ccc(NC(=O)COc3ccc(F)cc3Cl)cc2)CC1`, the inhibition is -16.5%. On to `COc1ccc(OC)c(Nc2nc(NCc3ccco3)nc(N)c2[N+](=O)[O-])c1`, for which the inhibition was -6.4%.

Turning to `Fc1ccccc1NC(=S)NCCc1ccccc1`, the inhibition was 11.7%. With `CC1Sc2ccc(S(=O)(=O)N3CCC(C(=O)Nc4cccc(Cl)c4)CC3)cc2NC1=O` (stereo unspecified), the inhibition is 7.5%. `Cc1nc2ccc(S(=O)(=O)Nc3cccc(-c4nc5cccnc5s4)c3C)cc2s1`: the inhibition was -33.3%. To `CCOc1ccc(OCc2cccc(C(=O)O)c2)cc1` belongs 97.5% (active); to `O=C(N/N=C/c1ccc(OC(=O)c2ccccc2Cl)cc1)c1ccccn1`, -55.2%; to `C=CCn1c2ccccc2c2nnc(SCCN3CCCCC3)nc21`, 33.2%.

Turning to `CC(C)COP(=O)(c1ccc(N(C)C)cc1)C(O)c1ccc(N(C)C)cc1` (stereo unspecified), the inhibition is 2.4%. Consider `NC(=O)C1=C[C@@H](c2csc3ccccc23)C[C@@H](OCCCCO)O1`, for which the inhibition was -3.6%. `NC(=S)NN=C1c2cc(S(=O)(=O)N3CCOCC3)ccc2-c2ccc(S(=O)(=O)N3CCOCC3)cc21`: the inhibition is -20.4%. For `Cc1ccc(C2C3C(=O)N(c4ccc(C)cc4)C(=O)C3N3CCCN23)cc1` (stereo unspecified), the inhibition is -7.6%. As for `CCCCC(=O)Nc1cccc(-c2cn3ccccc3n2)c1`, the inhibition was -43.7%.

As to `CCOc1ccc(NC(=O)c2cnsn2)cc1`, the inhibition is -6.3%. For `CC1CC(C)(C)Nc2ccc(OC(=O)c3ccco3)cc21` (stereo unspecified), the inhibition is 44.8%. The value for `CCOc1cc(C2C(C(=O)OC)=CN(Cc3ccc(Cl)cc3)C=C2C(=O)OC)ccc1O` was -1.2%. The value for `O=C(CN1CC[n+]2c(-c3cccs3)csc21)c1ccc(-c2ccccc2)cc1` was 56.9% (active); that for `O=C(CSc1nnc(CNC(=O)c2ccccc2)o1)NCCc1ccccc1` was 72% (active); that for `COc1ccccc1NS(=O)(=O)c1cc(NC(=O)c2cc(=O)[nH]c3ccccc23)ccc1N1CCOCC1` was 0.5%. The value for `CN(Cc1ccccc1)C(=O)CCC(=O)N(C)Cc1ccccc1` was -41.2%; that for `CCc1ccc(NC(=O)CSc2nc3cc(C(=O)OC)ccc3c(=O)n2Cc2ccco2)cc1` was -7.4%; that for `C(=N\n1cnnc1)/C1CCCCC1` was -17.3%. In the case of `CCC(=O)Nc1cc(ON=C(C)C)cc([N+](=O)[O-])c1`, the inhibition is -24.6%. `O=C1c2ccccc2C(=O)C12OC2c1ccc(Cl)cc1` (stereo unspecified): the inhibition was 81.6% (active). In the case of `CCOC(=O)C(=O)N1CCN(c2nc(-c3ccc(Cl)cc3)cs2)CC1`, the inhibition was -19.1%.

Regarding `CC1CCCC(NC(=O)Cc2ccc(Br)cc2)C1C` (stereo unspecified), the inhibition was -21.4%. The value for `CCn1cc(C(=O)NCc2ccc3c(c2)OCO3)c(=O)c2cc(F)c(N3CCN(C(=O)c4ccco4)CC3)cc21` was 82.7% (active).

In the case of `Cc1oc(-c2ccccc2Cl)nc1CSCC(=O)N1CCCC1`, the inhibition was 25.8%.

For `CCOc1ccc(CC(=O)NNC(=S)Nc2ccc(OC)c(OC)c2)cc1`, the inhibition was -36.4%.

As to `CN1C2CCC1/C(=C\c1ccccc1F)C(=O)/C2=C/c1ccccc1F`, the inhibition is 34.2%.

`c1cn(CCCNc2ncnc3sc4c(c23)CCC4)cn1`: the inhibition is 29.2%. To `CC(c1ccccc1)n1c(N2CCNCC2)nc2c1c(=O)[nH]c(=O)n2C` (stereo unspecified) belongs -36.1%; to `O=C(/C=C\Nc1ccccn1)c1ccccc1`, -49.1%; to `CC(OC(=O)c1ccccc1O)C(=O)Nc1ccc(Cl)cn1` (stereo unspecified), -43.7%. The value for `CCCNC(=O)c1onc(CSc2cccc(OC)c2)c1C(=O)NCCC` was -4%; that for `Cc1nc(N/N=C/c2ccccn2)sc1C` was 91% (active); that for `COCCn1c(C)cc(C2=NNC(=Nc3ccc(Cl)cc3Cl)SC2)c1C` was 13.9%. To `CCOc1ccc(-c2nnc(NC(=O)Cc3ccc(OC)cc3)o2)cc1` belongs -18.3%; to `Clc1nc(Oc2ccccc2)nc(-c2cn(-c3ccccc3)c3ccccc23)n1`, -9.4%; to `CC(=O)c1cccc(NC(=O)c2ccc(N(Cc3ccccc3C)S(C)(=O)=O)cc2)c1`, 6.4%. Consider `O=C(O)c1ccc(Oc2c(C(F)(F)F)oc3cc(O)ccc3c2=O)cc1`, for which the inhibition was -31.7%. On to `CCCN(CCC)c1ccc(/C=C/c2ccc3cc(OCC)ccc3n2)cc1`, for which the inhibition is -1.6%. To `Cc1ccc(NC2CCCN(C(=O)c3cccc(-c4ncc[nH]4)c3)C2)cc1C` (stereo unspecified) belongs -0.1%. The value for `O=C(N/N=C/c1ccc(N2CCOCC2)cc1)c1ccccn1` was 0%; that for `COc1ccc(CCC(=O)NC(C)C)cc1` was -11.1%; that for `CCSc1nc(N)nc(-c2cccs2)c1C#N` was -29%.

Take `O=C(c1ccccc1)N1CCN(Cc2ccc3c(c2)OCO3)CC1`: the inhibition is -5.8%.

`CCOC(=O)N1CCN(c2cc(=O)n(Cc3ccc(F)cc3)c(=O)[nH]2)CC1`: the inhibition is -37.3%. The value for `CCC(Sc1nc2cc(OC)c(OC)cc2c(=O)n1Cc1ccc(OC)cc1)C(=O)NCCOC` (stereo unspecified) was -24.5%; that for `CSc1ccccc1C(=O)Nc1nc2ccccc2[nH]1` was -46.1%; that for `COc1cc(/C=C/C(=O)O)ccc1OCc1ccc([N+](=O)[O-])cc1` was -13.3%. To `CCn1c(SCC(=O)N/N=C/c2ccccc2OCC(=O)O)nnc1-c1ccccc1` belongs -7.7%; to `c1ccc(CN2C3=NCCCN3c3ccccc32)cc1`, -21.5%. Take `O=C(Nc1ccccc1)Nc1nc(-c2ccccc2)cs1`: the inhibition was -13.8%. The value for `COc1ccc(S(=O)(=O)N2CCCOC2CNC(=O)C(=O)NCCc2ccco2)cc1OC` (stereo unspecified) was -2.3%. With `COc1ccc(C2NC(=O)NC(C)=C2C(=O)OCc2ccc3c(c2)OCO3)cc1OC` (stereo unspecified), the inhibition was 15.1%. To `NC(=O)c1nnn(-c2ccccc2)c1N` belongs -28.7%; to `O=C(NC1CCN(S(=O)(=O)c2cccc(F)c2)CC1)c1ccc(F)cc1`, -9.7%; to `O=C(Cc1cccc2ccccc12)N/N=C/c1ccc(Sc2cccc3cccnc23)o1`, 61.9%. To `CCOc1ccc(C(=O)NCCC(=O)N2CCC3(CC2)NCCc2[nH]cnc23)cc1` belongs -23.8%. The value for `COCCNC(=O)C(c1ccc(C)o1)N(C(=O)C(=O)NC1CCCCC1)c1ccc(F)cc1` (stereo unspecified) was -37.3%.

Regarding `CCSC1=N/C(=C\c2ccccc2)C(=O)N1c1ccc(OC)cc1`, the inhibition is 30.2%. To `CCC1CCCCN1S(=O)(=O)c1ccc(NC(=O)c2cccnc2)cc1` (stereo unspecified) belongs 30.5%. To `COc1ccc(CCNC(=O)c2cc(C)oc2C)cc1` belongs -16%; to `O=C(NC(=S)Nc1ccc2[nH]c(=O)[nH]c2c1)c1cc(Br)ccc1Cl`, 47.4% (active). The value for `CN1CCN(c2ccc(NC(=O)c3ccco3)cc2Cl)CC1` was -46.7%. Take `COc1ccc(C(=O)C(CN2CCCC2)c2ccccc2)cc1` (stereo unspecified): the inhibition was 78.7% (active).

Turning to `Oc1cc2c(cc1CN1CCN(c3cccc(C(F)(F)F)c3)CC1)CCC2`, the inhibition was 19.7%. With `Cc1cccc(Cn2nnc3c2C(=O)c2ccccc2C3=O)c1`, the inhibition is 68.5% (active). For the molecule `COc1cc(OC)cc(C(=O)N[C@H](C(=O)OCc2cc(=O)oc3cc(C)ccc23)C(C)C)c1`, the inhibition was -34.2%. For the molecule `c1ccn2cc(-c3ccc4c(c3)OCCO4)nc2c1`, the inhibition is 45.8% (active). To `CCC(C)NC(=O)c1ccc2nc(Cc3ccc(OC)cc3)oc2c1` (stereo unspecified) belongs -14.9%; to `Cc1ccc(-c2nc3n(n2)Cc2ccccc2-3)cc1`, -27.4%; to `Cc1cccc2c(=O)c(C(=O)NCCc3ccccc3)c[nH]c12`, -28.3%.

`CCCc1nc2ccc(N)cc2c(=O)n1Cc1ccccc1Cl`: the inhibition was -43.9%. On to `CC(C)c1ccc(/C=N/Nc2ccc(C(=O)O)cc2)cc1`, for which the inhibition was 64.4% (active). With `O=c1c(Cc2ccc(F)cc2)c(O)ccn1C1CC1`, the inhibition is 51.7% (active). Turning to `CCn1cc(C(=O)NCc2cccc(F)c2)c(=O)c2cc(F)c(N3CCN(C(=O)c4ccco4)CC3)cc21`, the inhibition was 0.3%. The value for `Cc1cc(C)nc(SCc2nnc(SCC(=O)Nc3c(C)cccc3C)o2)n1` was -14%.

For the molecule `COc1ccc(CCNC(=O)COC(=O)/C=C/c2ccc(OCC#N)c(OC)c2)cc1`, the inhibition is -30.9%.

As to `COc1ccc(S(=O)(=O)N(C)c2ccc(C(=O)Nc3c(C)n(C)n(-c4ccccc4)c3=O)cc2)cc1`, the inhibition was -31.9%.

For the molecule `COc1ccc(-c2cc(C(=O)NCC3CCCO3)c3cc(C(C)C)ccc3n2)cc1` (stereo unspecified), the inhibition is -1.8%. To `C=CCn1c(O)c(CN2CCCCC2)c(C)c(C#N)c1=O` belongs -25.8%; to `COc1cccc(/C=N/Nc2ccc(C(=O)O)cc2)c1O`, 104% (active). The value for `O=Cc1c(NCCN2CCCC2)c2ccccc2[nH]c1=O` was 0.2%; that for `COc1ccc(-c2[nH]ncc2CN(C)Cc2cccnc2)c(OC)c1` was -16.3%; that for `Cc1cc(C(=O)CSc2nnnn2-c2ccccc2)c(C)n1CCc1ccccc1` was -52.2%. The value for `O=C(CCC(=O)OCC(=O)c1ccc(-c2ccccc2)cc1)Nc1cccc(Cl)c1` was 7.8%.

Turning to `C(=N\Nc1nc2ccccc2[nH]1)/c1c[nH]c2ccccc12`, the inhibition was 34.5%. Regarding `CCOc1ccc(NC(=S)Nc2ccc(F)cc2)cc1`, the inhibition is 2.3%. To `Cc1ccc(S(=O)(=O)C(CCC(=O)c2ccc(Cl)cc2)C(N)=O)cc1` (stereo unspecified) belongs 9.7%.

`Cc1nc(NCc2ccco2)c2c3c(sc2n1)CCC3`: the inhibition is -54.6%. To `CCn1c(=O)c(C(=O)CC#N)c(N)n(Cc2ccccc2)c1=O` belongs -11.1%; to `CC(NC(=O)/C(=C\c1ccco1)NC(=O)c1ccco1)C(=O)O` (stereo unspecified), -6.1%.

Values taken from PubChem BioAssay AID1578 (Sanford-Burnham Center for Chemical Genomics, 2009).
